# Test results published in article PMC12618258.
# How the values were obtained:
# Experiment in all cases: cross-link between two proteins; cross-linking mass spectrometry
# [1] = target: Large ribosomal subunit protein eL24 (UniProt P83731)
# [2] = target: Large ribosomal subunit protein eL38 (UniProt P63173)
# [3] = target: Large ribosomal subunit protein eL30 (UniProt P62888)
# [4] = target: Large ribosomal subunit protein eL6 (UniProt Q02878)
# [5] = target: Large ribosomal subunit protein uL3 (UniProt P39023)
substance,measurement,setting,value
"Large ribosomal subunit protein eL31, P62899",listed as a hit,[1],yes
"Large ribosomal subunit protein eL22, P35268",listed as a hit,[1],yes
same,listed as a hit,[2],yes
"Small ribosomal subunit protein uS4, P46781",listed as a hit,[3],yes
"Small ribosomal subunit protein uS5, P15880",listed as a hit,[4],yes
"Large ribosomal subunit protein eL13, P26373",listed as a hit,[5],yes
